Reference: the supplement of paper PMC10849652
The full data set covers some 7,900 targets. This sample favours those with a hit. About 0.6% of all pairs of compound and target were hits.

Columns and labels:
Assay in all cases: log2 fold change, soluble protein after heating vs DMSO (PISA); higher = thermal stabilisation; K562 cells, 10 uM, 30 min; active = over 0.2 and 3.5 SD of the protein, either way, in both replicates (recomputed)
[1] = compound: C1=CC=C(C=C1)[C@H](COC2=CC3=C(C=C2)NC(=O)N3)NC(=O)C4=CC=CN(C4=O)CC5=CC(=C(C=C5)F)F
Procedure, shortened: (§1)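 Quantification of soluble protein used TMTpro 16plex LC-MS/MS, with channel sums equalised. Samples were the supernatant after 21,000xg for 90 min of pooled aliquots from K562 cells (2×10^6 cells/mL) treated with 10 μM compound for 30 min, heated for 3 min over 48°C-58°C, and extracted in PBS with 0.5% NP-40 at 4°C. Values, from duplicates, describe thermal stability against control samples on a log2 fold-change scale.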

[2] = compound: CC1=C(SC2=C1C(=N[C@H](C3=NN=C(N32)C)CC(=O)N)C4=CC=C(C=C4)Cl)C
Procedure, shortened: as §1

[3] = compound: CC1=C2C(=CC=C1)N=C(N(C2=O)C3=CC=CC=C3C)CN4C=NC5=C(N=CN=C54)N
Procedure, shortened: as §1

[4] = compound: Cc1sc2c(c1C)C(c1ccc(Cl)cc1)=N[C@@H](CC(=O)OC(C)(C)C)c1nnc(C)n1-2
Procedure, shortened: as §1

[5] = compound: c1ccc([C@@H]2C[C@H]2NC2CCNCC2)cc1
Procedure, shortened: as §1

Measured: log2 fold change

GTPBP6 (UniProt O43824)
inactive: [1] 0.038 | [2] 0.007 | [3] 0.012 | [4] -0.062 | [5] -0.034

GNB2 (UniProt P62879)
inactive: [1] 0.025 | [2] 0.045 | [3] 0.029 | [4] -0.09 | [5] -0.015

IFRD2 isoform 2 (UniProt Q12894)
inactive: [1] -0.013 | [2] -0.091 | [3] -0.055 | [4] 0.063 | [5] 0.061

GNS (UniProt P15586)
inactive: [1] 0.037 | [2] 0.011 | [3] 0.013 | [4] -0.001 | [5] 0.027

FAT1 (UniProt Q14517)
inactive: [1] -0.059 | [2] -0.038 | [3] 0.126 | [4] -0.071 | [5] 0.155

HECTD1 (UniProt Q9ULT8)
inactive: [1] 0.009 | [2] 0 | [3] 0.098 | [4] 0.051 | [5] -0.004

HNRNPUL1 (UniProt Q9BUJ2)
inactive: [1] -0.021 | [2] -0.028 | [3] 0.024 | [4] 0.07 | [5] 0.058

HRAS (UniProt P01112)
inactive: [1] 0.015 | [2] 0.116 | [3] -0.03 | [4] 0.016 | [5] 0.138

H2AZ1 (UniProt P0C0S5)
inactive: [1] 0.12 | [2] -0.153 | [3] -0.247 | [4] -0.021 | [5] 0.123

HSPA8 (UniProt E9PN89)
inactive: [1] 0 | [2] 0.094 | [3] 0.123 | [4] 0.133 | [5] 0.104

FECH isoform 2 (UniProt P22830)
inactive: [1] 0.008 | [2] 0.03 | [3] 0.023 | [4] -0.07 | [5] -0.08

HMGN2 (UniProt P05204)
inactive: [1] -0.099 | [2] -0.056 | [3] -0.033 | [4] 0.021 | [5] 0.07

GPX4 (UniProt P36969)
UniProt P36969, sequence (P36969 whole entry, looked up): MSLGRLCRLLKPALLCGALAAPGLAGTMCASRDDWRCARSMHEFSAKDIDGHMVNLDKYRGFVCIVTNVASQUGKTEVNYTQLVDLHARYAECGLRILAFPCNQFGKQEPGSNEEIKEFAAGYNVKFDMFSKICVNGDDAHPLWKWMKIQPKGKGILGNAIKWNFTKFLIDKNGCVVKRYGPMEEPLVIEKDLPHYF
inactive: [1] 0.029 | [2] 0.001 | [3] 0.017 | [4] -0.064 | [5] 0.028

HMOX2 (UniProt P30519)
UniProt P30519, sequence (P30519 whole entry, looked up): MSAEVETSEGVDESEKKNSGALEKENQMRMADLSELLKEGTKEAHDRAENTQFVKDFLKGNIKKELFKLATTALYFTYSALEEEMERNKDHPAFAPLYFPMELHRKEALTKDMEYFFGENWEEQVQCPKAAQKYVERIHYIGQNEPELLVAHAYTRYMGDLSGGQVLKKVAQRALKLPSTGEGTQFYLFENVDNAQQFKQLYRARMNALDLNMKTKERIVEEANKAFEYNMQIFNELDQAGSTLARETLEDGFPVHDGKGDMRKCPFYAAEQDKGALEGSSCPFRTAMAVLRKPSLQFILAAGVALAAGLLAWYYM
inactive: [1] 0.024 | [2] 0.035 | [3] 0.169 | [4] 0.047 | [5] -0.036

HHEX (UniProt Q03014)
UniProt Q03014, sequence (Q03014 whole entry, looked up): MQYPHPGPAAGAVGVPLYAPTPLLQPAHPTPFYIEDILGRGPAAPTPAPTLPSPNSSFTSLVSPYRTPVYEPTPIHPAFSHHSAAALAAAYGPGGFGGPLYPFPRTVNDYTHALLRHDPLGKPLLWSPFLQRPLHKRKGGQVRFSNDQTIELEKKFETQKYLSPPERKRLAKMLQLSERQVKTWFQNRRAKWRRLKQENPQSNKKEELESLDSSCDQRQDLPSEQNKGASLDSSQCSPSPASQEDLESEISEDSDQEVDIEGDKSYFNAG
inactive: [1] 0.054 | [2] 0.187 | [3] 0.469 | [4] 0.026 | [5] 0.516

GLB1 (UniProt P16278)
inactive: [1] 0.042 | [2] -0.065 | [3] 0.011 | [4] -0.043 | [5] 0.026

H2AFX (UniProt P16104)
inactive: [1] 0.103 | [2] -0.353 | [3] -0.374 | [4] -0.043 | [5] 0.206

GTF3A (UniProt Q92664)
inactive: [1] 0.002 | [2] -0.001 | [3] 0.08 | [4] -0.072 | [5] -0.071

GALK1 isoform 2 (UniProt P51570)
UniProt P51570, sequence (P51570 whole entry, looked up): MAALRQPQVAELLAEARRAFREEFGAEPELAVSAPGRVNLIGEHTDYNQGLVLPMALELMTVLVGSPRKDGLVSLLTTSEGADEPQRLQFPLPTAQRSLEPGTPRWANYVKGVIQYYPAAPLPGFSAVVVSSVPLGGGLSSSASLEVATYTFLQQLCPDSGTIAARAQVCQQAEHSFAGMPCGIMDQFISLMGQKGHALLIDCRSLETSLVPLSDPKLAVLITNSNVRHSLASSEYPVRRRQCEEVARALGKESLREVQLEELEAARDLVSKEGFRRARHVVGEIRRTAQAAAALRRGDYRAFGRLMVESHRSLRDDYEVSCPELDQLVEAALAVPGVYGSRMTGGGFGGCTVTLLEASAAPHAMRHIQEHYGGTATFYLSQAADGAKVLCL
inactive: [1] -0.02 | [2] 0.016 | [3] -0.065 | [4] -0.024 | [5] -0.007

HMGN1 (UniProt P05114)
inactive: [1] 0.042 | [2] -0.023 | [3] -0.119 | [4] 0.027 | [5] 0.048

FLNA (UniProt P21333)
inactive: [1] -0.11 | [2] 0.016 | [3] 0.049 | [4] 0.019 | [5] -0.008

GNL1 (UniProt P36915)
inactive: [1] -0.042 | [2] -0.007 | [3] 0.099 | [4] -0.037 | [5] -0.038

IFI30 (UniProt P13284)
inactive: [1] -0.066 | [2] 0.01 | [3] -0.06 | [4] 0.004 | [5] 0.048

GPKOW (UniProt Q92917)
UniProt Q92917, sequence (Q92917 whole entry, looked up): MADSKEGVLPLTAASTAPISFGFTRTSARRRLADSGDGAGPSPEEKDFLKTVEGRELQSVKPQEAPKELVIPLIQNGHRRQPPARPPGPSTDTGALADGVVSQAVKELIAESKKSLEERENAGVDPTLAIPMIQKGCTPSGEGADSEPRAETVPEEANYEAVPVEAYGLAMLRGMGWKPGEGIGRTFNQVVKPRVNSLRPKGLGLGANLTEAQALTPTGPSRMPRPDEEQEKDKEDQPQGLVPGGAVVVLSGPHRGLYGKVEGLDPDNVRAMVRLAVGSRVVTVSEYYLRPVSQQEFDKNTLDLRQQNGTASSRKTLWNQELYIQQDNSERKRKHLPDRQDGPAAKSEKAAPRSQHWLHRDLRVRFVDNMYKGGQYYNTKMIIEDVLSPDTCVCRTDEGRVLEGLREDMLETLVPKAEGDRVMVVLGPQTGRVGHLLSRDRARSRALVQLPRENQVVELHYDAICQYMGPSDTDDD
inactive: [1] -0.133 | [2] 0.078 | [3] 0.076 | [4] 0 | [5] -0.015

GLUD1 (UniProt P00367)
inactive: [1] 0.046 | [2] 0.065 | [3] -0.004 | [4] 0.071 | [5] -0.03

GCC2 (UniProt Q8IWJ2)
inactive: [1] -0.027 | [2] -0.116 | [3] 0.004 | [4] 0.066 | [5] -0.059

FERMT3 (UniProt Q86UX7)
UniProt Q86UX7, sequence (Q86UX7 whole entry, looked up): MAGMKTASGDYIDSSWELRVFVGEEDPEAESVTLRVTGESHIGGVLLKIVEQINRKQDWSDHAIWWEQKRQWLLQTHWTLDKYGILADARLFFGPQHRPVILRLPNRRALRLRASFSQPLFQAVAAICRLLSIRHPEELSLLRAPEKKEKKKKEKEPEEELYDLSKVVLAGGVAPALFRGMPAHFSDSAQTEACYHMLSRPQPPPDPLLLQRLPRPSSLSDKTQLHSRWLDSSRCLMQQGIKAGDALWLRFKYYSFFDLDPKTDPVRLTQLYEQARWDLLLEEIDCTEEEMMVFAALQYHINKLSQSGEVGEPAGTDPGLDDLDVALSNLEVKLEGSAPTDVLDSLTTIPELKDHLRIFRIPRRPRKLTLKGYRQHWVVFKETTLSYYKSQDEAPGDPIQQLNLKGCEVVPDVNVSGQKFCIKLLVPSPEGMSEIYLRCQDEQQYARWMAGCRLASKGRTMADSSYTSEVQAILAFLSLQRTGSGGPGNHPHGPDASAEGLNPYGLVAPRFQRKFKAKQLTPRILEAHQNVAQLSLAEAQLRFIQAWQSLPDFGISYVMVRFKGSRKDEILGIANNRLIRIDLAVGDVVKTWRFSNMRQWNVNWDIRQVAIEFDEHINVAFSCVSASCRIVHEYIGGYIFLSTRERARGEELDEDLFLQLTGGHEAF
inactive: [1] -0.026 | [2] 0.066 | [3] 0.053 | [4] -0.018 | [5] -0.019

GAGE12F (UniProt P0CL80)
inactive: [1] -0.016 | [2] 0.137 | [3] 0.109 | [4] -0.089 | [5] 0.012

HIST2H2BF isoform 2 (UniProt Q5QNW6)
inactive: [1] 0.148 | [2] -0.273 | [3] -0.29 | [4] -0.082 | [5] 0.125

FDPS (UniProt P14324)
inactive: [1] -0.328 | [2] 0.063 | [3] 0.143 | [4] 0.001 | [5] -0.121

GSTM4 (UniProt Q03013)
UniProt Q03013, sequence (Q03013 whole entry, looked up): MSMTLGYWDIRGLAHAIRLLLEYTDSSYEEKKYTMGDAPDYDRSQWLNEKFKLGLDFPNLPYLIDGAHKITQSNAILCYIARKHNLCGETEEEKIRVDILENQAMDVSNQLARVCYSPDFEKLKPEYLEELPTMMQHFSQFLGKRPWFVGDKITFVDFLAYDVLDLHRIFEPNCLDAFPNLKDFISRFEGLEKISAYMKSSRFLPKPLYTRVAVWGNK
inactive: [1] 0.064 | [2] 0.063 | [3] -0.114 | [4] -0.027 | [5] 0.03

GBE1 (UniProt Q04446)
UniProt Q04446, sequence (Q04446 whole entry, looked up): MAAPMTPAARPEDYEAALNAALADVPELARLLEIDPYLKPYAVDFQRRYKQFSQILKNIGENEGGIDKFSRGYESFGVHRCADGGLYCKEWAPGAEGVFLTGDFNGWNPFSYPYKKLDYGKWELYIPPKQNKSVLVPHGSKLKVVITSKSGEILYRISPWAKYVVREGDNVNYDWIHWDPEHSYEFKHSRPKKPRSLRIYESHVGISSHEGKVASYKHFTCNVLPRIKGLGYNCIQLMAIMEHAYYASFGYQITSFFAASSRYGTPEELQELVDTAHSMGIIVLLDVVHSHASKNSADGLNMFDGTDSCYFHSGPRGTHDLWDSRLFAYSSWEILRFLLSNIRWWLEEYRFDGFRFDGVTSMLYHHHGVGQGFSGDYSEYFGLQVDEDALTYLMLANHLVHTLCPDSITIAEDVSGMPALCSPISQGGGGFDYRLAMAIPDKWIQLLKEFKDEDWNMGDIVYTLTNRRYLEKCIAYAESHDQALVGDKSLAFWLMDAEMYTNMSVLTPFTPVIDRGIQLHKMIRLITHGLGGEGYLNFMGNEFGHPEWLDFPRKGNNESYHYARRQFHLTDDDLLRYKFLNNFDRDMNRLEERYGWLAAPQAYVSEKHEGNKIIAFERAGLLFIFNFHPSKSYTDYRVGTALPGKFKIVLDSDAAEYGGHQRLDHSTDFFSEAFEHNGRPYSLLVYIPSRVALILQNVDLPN
inactive: [1] -0.116 | [2] 0.01 | [3] -0.009 | [4] 0.03 | [5] 0.008

GPD1 (UniProt P21695)
inactive: [1] 0.095 | [2] 0.028 | [3] 0.123 | [4] -0.019 | [5] -0.238

GTF2A2 (UniProt P52657)
inactive: [1] 0.003 | [2] 0.057 | [3] 0.092 | [4] -0.064 | [5] -0.017

FBXO9 (UniProt Q9UK97)
UniProt Q9UK97, sequence (Q9UK97 whole entry, looked up): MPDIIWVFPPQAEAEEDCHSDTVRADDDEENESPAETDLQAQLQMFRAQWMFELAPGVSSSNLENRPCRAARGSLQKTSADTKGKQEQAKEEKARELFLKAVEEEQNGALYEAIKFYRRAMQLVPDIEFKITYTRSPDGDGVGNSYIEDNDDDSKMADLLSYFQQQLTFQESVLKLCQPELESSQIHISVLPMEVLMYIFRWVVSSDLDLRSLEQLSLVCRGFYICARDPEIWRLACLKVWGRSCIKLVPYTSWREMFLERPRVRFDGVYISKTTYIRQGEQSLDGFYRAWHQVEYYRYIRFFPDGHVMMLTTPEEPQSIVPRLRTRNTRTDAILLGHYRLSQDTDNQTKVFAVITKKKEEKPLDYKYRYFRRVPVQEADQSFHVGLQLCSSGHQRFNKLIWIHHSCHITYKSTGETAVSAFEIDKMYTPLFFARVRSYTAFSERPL
inactive: [1] -0.011 | [2] 0.23 | [3] 0.016 | [4] 0.161 | [5] 0.07

GATA1 (UniProt P15976)
UniProt P15976, sequence (P15976 whole entry, looked up): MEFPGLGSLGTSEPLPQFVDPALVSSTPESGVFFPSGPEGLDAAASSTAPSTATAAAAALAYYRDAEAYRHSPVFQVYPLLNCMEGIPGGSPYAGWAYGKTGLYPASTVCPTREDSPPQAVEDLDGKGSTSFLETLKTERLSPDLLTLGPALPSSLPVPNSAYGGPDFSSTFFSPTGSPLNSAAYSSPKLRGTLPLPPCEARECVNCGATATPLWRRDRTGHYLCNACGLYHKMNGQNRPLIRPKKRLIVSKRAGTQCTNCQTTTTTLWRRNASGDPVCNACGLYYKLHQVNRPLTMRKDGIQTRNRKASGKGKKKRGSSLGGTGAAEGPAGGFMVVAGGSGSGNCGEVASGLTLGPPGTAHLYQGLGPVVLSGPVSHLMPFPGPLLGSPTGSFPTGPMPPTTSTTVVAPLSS
inactive: [1] 0.061 | [2] -0.014 | [3] 0.064 | [4] 0.117 | [5] 0.029

IDH3A (UniProt P50213)
UniProt P50213, sequence (P50213 whole entry, looked up): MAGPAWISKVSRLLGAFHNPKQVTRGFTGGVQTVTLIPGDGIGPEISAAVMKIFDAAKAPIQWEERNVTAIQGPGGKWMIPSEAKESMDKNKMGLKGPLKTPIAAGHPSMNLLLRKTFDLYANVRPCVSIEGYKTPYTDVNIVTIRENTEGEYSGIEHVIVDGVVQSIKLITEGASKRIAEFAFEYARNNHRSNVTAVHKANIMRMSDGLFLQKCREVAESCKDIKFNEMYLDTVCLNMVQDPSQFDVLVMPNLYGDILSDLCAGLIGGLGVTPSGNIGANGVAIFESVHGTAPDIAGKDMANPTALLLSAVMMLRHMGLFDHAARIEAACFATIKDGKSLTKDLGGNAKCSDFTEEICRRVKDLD
inactive: [1] -0.029 | [2] 0.018 | [3] 0.026 | [4] -0.025 | [5] -0.005

HBZ (UniProt P02008)
inactive: [1] 0.047 | [2] 0.191 | [3] 0.091 | [4] -0.132 | [5] -0.009

GINS2 (UniProt Q9Y248)
inactive: [1] -0.011 | [2] 0.102 | [3] 0.115 | [4] -0.033 | [5] -0.026

FNTA (UniProt P49354)
inactive: [1] -0.009 | [2] -0.024 | [3] 0.02 | [4] 0.04 | [5] -0.009

FKBP3 (UniProt Q00688)
inactive: [1] 0.014 | [2] 0.003 | [3] 0.01 | [4] 0.011 | [5] -0.016

GCSH (UniProt P23434)
inactive: [1] 0.029 | [2] -0.004 | [3] -0.043 | [4] 0 | [5] 0.043

GLUL (UniProt P15104)
UniProt P15104, sequence (P15104 whole entry, looked up): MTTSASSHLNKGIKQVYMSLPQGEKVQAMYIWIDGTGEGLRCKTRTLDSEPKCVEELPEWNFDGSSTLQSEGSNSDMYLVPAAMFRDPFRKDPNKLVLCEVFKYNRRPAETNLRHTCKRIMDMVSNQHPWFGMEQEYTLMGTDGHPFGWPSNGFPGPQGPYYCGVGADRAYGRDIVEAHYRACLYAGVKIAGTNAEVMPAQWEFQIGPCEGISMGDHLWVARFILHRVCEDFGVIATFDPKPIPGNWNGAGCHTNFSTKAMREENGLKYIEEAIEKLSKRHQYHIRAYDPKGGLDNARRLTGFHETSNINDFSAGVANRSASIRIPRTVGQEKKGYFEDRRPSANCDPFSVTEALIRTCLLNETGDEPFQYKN
inactive: [1] -0.015 | [2] 0.005 | [3] 0 | [4] -0.007 | [5] 0.02

GNPAT (UniProt O15228)
inactive: [1] -0.034 | [2] 0.043 | [3] 0.07 | [4] -0.01 | [5] -0.036

GCDH (UniProt Q92947)
inactive: [1] 0.021 | [2] 0.012 | [3] 0.036 | [4] -0.043 | [5] -0.019

GTF2H3 (UniProt Q13889)
inactive: [1] 0.062 | [2] 0.065 | [3] 0.099 | [4] 0.048 | [5] 0.017
